Test [1] has as its system Wnt5a (protein binding on small-molecule microarray). The experiment in a line: small molecules binding Wnt5a protein – biophysical, small-molecule microarray, 635/667 nm fluorescence, primary screen (AID 1142).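 Note: fluorescence read at 667 nm with signal to noise per printed feature.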 As to conditions: 635 nm fluorescence, higher = more signal.
A short description of test [2]: ATP-based viability of Huh7 replicon cells – cell-based, CellTiter-Glo luminescence, basal, 48 h, cytotoxicity control for HCV replication inhibitor project, primary screen (AID 1143).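 Note: Huh7 hepatoma cells carrying a hepatitis C replication reporter with no stimulus; test concentration not given here.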 As to conditions: higher = more signal, called active from +8 up or from −8 down.
A short description of test [3]: Pseudomonas biofilm growth suppression – PAO1 strain, BacTiter-Glo luminescence, LB-PBS, primary screen (AID 1144). The following applies: P. aeruginosa PAO1 biofilm, 12 h, higher = more signal.
Test [4] in a line: basal CRE-LacZ reporter activity in PC12 – cell-based, unstimulated, primary screen (AID 1145). As to conditions: no forskolin, luminescence, 4.5 h, higher = more signal, called active from +8 up or from −8 down.
The nature of test [5]: forskolin-driven CRE-LacZ activity in PC12 – cell-based, CRE-LacZ reporter, forskolin-stimulated, primary screen (AID 1146).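 Note: PC12 cells with 6xCRE LacZ reporter stimulated by forskolin 10 µM; beta-galactosidase reporter signal reflecting CREB driven transcription.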 As to conditions: luminescence, 4.5 h, higher = more signal, called active from +8 up or from −8 down.
Test [6] has as its target Streptavidin (Streptomyces avidinii) (UniProt P22629). The experiment in a line: compounds binding control protein streptavidin – biophysical, small-molecule microarray, 635/667 nm fluorescence, artefact control for SMM compound annotation, primary screen (AID 1147).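 Note: signal reflects streptavidin binding to arrayed compounds as a control protein.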 The following applies: higher = more signal.
Test [7] can be described thus: probe aInhba binding on compound microarray – biochemical, small-molecule microarray, 635/667 nm fluorescence, primary screen (AID 1148).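 Note: score merges 667nm spot fluorescence with signal-to-noise for antibody binding to printed compounds.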 As to conditions: higher = more signal.
The target of test [8] is Torsin-1A (Homo sapiens) (UniProt O14656). The experiment in a line: TOR1A wild-type binding on microarray – cell lysate, small-molecule microarray, lysate, 635/667 nm, primary screen (AID 1149). The following applies: COS7 hTOR1A-WT lysate, 635 nm fluorescence, higher = more signal.
Chain of Torsin-1A (Homo sapiens) (O14656 whole entry, looked up): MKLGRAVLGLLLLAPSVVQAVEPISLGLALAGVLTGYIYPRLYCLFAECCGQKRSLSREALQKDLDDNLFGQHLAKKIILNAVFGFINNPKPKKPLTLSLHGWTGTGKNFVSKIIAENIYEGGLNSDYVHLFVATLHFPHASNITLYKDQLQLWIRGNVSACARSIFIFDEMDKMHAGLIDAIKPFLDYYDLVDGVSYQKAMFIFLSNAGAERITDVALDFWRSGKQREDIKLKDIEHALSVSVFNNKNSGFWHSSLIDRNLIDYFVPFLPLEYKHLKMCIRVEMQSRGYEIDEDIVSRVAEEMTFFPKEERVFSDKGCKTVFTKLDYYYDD
For test [9] the target is unchanged. As to the kind of experiment: torsin A mutant lysate binding on microarrays – cell lysate, small-molecule microarray, COS7 lysate, 635/667 nm fluorescence, primary screen (AID 1150).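 Note: score pools 667 nm emission and signal to noise measuring lysate protein binding.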 The following applies: COS7 hTOR1A mutant lysate, 635 nm fluorescence, higher = more signal.
In test [10] the test system is Sonic hedgehog protein (Shh). As to the kind of experiment: Sonic hedgehog microarray binding compounds – biochemical, small-molecule microarray, 635/667 nm fluorescence, primary screen (AID 1151).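 Note: Shh protein binding to compounds spotted on small-molecule microarray slides; score combines spot fluorescence intensity with signal-to-noise across triplicate slides.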 As to conditions: 635 nm fluorescence, higher = more signal.
Test [11] can be described thus: optical density shifts of acrAB sulA E. coli – strain DRC41, OD650, 48 h, E. coli filamentation inducer project, primary screen (AID 1152).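 Note: E. coli MC1000 strain DRC41 lacking acrAB efflux pump and sulA.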 The following applies: higher = more signal, called active from +8 up or from −8 down.
Test [12] in a line: probe aLefty1 binding on compound microarray – biochemical, small-molecule microarray, 635/667 nm fluorescence, primary screen (AID 1153).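 Note: score merges spot fluorescence with signal-to-noise ratio from the scanned slide images.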 The following applies: higher = more signal.
Test [13] can be described thus: plasmodial surface anion channel blockers, osmotic lysis – cell-based, P. falciparum Indochina, OD700, 1 h, primary screen (AID 1154). As to conditions: P. falciparum Indochina infected RBC osmotic lysis, higher = more signal, called active from +8 up or from −8 down.
A short description of test [14]: plasmodial surface anion channel blockers, osmotic lysis – cell-based, P. falciparum Indochina, OD700, 2 h, primary screen (AID 1155).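 Note: lysis reports solute entry through the parasite surface anion channel PSAC.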 As to conditions: P. falciparum Indochina infected erythrocytes, higher = more signal, called active from +8 up or from −8 down.
The nature of test [15]: changes in parasitized red cell lysis, either direction – P. falciparum Indochina, OD700, 3 h, PSAC antagonist project, primary screen (AID 1156). As to conditions: P. falciparum-infected erythrocytes, osmotic lysis, higher = more signal, called active from +8 up or from −8 down.
The nature of test [16]: plasmodial surface anion channel blockers, osmotic lysis – cell-based, P. falciparum Indochina, OD700, 18 h, primary screen (AID 1157). The following applies: P. falciparum Indochina infected erythrocytes, osmotic lysis OD700, 18 h; higher = more signal, called active from +8 up or from −8 down.
Test [17] in a line: S6 kinase pathway phospho-S6 level changes – cell-based, A549, cytoblot, luminescence, serum-stimulated, primary screen (AID 1158).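 Note: serum-stimulated A549 lung adenocarcinoma cells; signal is phosphorylated S6 detected by cytoblot immunostaining with HRP secondary.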 As to conditions: 5 h, higher = more signal.
Test [18] addresses NADPH oxidase 2 (Homo sapiens) (UniProt P04839). As to the kind of experiment: compounds shifting NOX2 Amplex Red fluorescence – cell-based, HEK293-NOX2, PMA-stimulated, NOX inhibitor project, primary screen (AID 1159). Note: test concentration not given here. The following applies: 45 min, higher = more signal, called active from +8 up or from −8 down.
The target of test [19] is NADPH oxidase 4 (Homo sapiens) (UniProt Q9NPH5). As to the kind of experiment: compounds shifting NOX4 Amplex Red fluorescence – cell-based, HEK293-NOX4, tetracycline-induced, NOX inhibitor project, primary screen (AID 1160). As to conditions: HEK293-NOX4, Amplex Red H2O2 fluorescence, 45 min; higher = more signal, called active from +8 up or from −8 down.
Chain of NADPH oxidase 4 (Homo sapiens) (Q9NPH5 whole entry, looked up): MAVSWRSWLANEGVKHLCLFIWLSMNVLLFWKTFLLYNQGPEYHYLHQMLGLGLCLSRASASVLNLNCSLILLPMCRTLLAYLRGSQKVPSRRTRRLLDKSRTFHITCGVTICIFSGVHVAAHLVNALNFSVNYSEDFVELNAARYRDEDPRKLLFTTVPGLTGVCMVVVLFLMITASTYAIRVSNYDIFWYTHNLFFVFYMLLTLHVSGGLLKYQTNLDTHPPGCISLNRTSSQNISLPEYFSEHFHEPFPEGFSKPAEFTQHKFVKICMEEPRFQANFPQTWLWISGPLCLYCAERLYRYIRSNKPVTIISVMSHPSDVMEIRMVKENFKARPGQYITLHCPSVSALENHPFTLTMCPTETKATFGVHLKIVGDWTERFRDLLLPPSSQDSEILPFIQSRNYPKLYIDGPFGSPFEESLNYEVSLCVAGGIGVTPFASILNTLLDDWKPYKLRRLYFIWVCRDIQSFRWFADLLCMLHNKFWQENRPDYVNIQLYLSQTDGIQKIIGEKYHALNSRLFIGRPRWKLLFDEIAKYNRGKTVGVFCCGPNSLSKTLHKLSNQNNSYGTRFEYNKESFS
Test [20] deals with NADPH oxidase 5 (Homo sapiens) (UniProt Q96PH1). The experiment in a line: compounds shifting NOX5 Amplex Red fluorescence – cell-based, HEK293-NOX5, NOX inhibitor project, primary screen (AID 1161). The following applies: HEK293-NOX5, ionomycin, 45 min, higher = more signal.
Chain of NADPH oxidase 5 (Homo sapiens) (Q96PH1 whole entry, looked up): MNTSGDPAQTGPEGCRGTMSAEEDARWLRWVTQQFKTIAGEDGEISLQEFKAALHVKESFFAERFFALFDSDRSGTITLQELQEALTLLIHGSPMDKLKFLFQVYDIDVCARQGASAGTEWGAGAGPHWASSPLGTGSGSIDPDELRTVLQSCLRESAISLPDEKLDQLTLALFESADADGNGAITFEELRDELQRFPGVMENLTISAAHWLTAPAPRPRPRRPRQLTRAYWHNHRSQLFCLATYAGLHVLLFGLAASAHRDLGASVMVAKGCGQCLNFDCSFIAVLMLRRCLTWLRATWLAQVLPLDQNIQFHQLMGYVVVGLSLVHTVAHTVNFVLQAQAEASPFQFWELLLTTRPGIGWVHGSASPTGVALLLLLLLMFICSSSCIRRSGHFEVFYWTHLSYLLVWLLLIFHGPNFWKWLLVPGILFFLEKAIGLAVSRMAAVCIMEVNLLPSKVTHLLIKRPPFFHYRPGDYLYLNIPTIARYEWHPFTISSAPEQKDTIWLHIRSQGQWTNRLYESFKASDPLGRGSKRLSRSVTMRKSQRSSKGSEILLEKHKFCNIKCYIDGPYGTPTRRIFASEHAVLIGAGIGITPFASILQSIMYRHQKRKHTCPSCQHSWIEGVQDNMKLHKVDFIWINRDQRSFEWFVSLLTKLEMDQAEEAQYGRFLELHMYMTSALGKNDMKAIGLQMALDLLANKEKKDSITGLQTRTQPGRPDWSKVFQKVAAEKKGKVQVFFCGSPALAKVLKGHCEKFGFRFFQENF

SMILES strings stand for the structures. Calls of active or inactive are those of the source. Unless noted, the rule behind the calls is not given here.

Chain of NADPH oxidase 2 (Homo sapiens) (P04839 whole entry, looked up): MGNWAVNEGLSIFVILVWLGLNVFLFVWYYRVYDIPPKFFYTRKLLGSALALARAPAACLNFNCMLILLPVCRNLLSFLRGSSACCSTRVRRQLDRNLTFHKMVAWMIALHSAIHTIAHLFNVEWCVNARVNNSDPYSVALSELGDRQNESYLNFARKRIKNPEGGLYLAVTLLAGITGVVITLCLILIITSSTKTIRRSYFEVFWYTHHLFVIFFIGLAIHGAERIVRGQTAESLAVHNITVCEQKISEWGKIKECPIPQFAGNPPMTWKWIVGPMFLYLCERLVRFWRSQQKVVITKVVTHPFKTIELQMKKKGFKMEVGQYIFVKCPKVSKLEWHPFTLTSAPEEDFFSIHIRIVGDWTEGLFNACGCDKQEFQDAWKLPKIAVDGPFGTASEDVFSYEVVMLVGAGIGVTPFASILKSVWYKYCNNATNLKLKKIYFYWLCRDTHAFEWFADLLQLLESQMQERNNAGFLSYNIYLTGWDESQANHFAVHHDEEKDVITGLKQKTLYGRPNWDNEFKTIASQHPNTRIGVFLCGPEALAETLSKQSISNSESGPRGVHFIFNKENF
Chain of Streptavidin (Streptomyces avidinii) (P22629 whole entry, looked up): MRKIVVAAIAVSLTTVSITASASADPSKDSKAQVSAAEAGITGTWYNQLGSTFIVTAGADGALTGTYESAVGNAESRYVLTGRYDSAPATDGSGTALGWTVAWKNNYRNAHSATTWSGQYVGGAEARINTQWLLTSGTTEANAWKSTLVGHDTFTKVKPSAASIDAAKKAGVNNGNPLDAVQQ

As to `COCCOC(=O)N1C(=O)[C@@]2(c3cc(C#Cc4ccc(OC)cc4)ccc31)[C@H](c1ccccc1OCCO)N1[C@H](c3ccccc3)[C@H](c3ccccc3)OC(=O)[C@H]1[C@@H]2C(=O)NC[C@H](O)c1ccccc1`, the composite z-score in test [1] is 0.609; in [6], 0.115; in test [7] it was 0.143; in test [8] it was 0.175; in test [9], 0.525; in [10], 2.21. For the same compound, in [12], the composite z-score is 0.396. Also, the z-score in test [2] was -3.23 (inactive); in test [3] it was -0.436 (inactive); in test [4], -0.602 (inactive); in test [5], -0.0611 (inactive); in test [11] it was 0.216 (inactive); in test [13], 2.92 (inactive). For the same compound, the z-score was 2.16 (inactive) in [14]; -0.76 (inactive) in test [15]; 0.804 (inactive) in [16]; -0.325 in test [17]; 1.16 (inactive) in test [18]; 1.16 (inactive) in test [19]. Besides, in test [20], the z-score came to 0.967.

Regarding `COc1ccc([C@H]2OC[C@@H]3C[C@@H](Cc4ccccc4)C(=O)N32)cc1`, the composite z-score was 0.157 in test [1]; -0.679 in [6]; -0.0403 in [7]; 0.656 in test [8]; 0.556 in test [9]; 1.33 in test [10]. The compound further showed a composite z-score in test [12] of 0.25. Further, the z-score in [2] was -0.316 (inactive); in [3] it was 1.01 (inactive); in test [4] it was 0.978 (inactive); in test [5] it was 0.627 (inactive); in [11], -0.783 (inactive); in test [13], 2.1 (inactive). For the same compound, the z-score in test [14] is 0.0371 (inactive); in test [15], -0.59 (inactive); in test [16], 0.308 (inactive); in [17] it was -0.597; in [18] it was 1.25 (inactive); in test [19], 0.524 (inactive). Further, the z-score in test [20] was -0.604.

As for `COCCOC(=O)N1C(=O)[C@@]2(c3cc(C#CC4(O)CCCCCC4)ccc31)[C@H](c1ccc(OCCO)cc1)N1[C@H](c3ccccc3)[C@H](c3ccccc3)OC(=O)[C@H]1[C@@H]2C(=O)N1CCN(c2ncccn2)CC1`, the composite z-score in [1] turned out to be 0.499; in test [6], 2.07; in [7], 0.0541; in test [8] it was 0.782; in [9], 0.629; in test [10], 1.17. Besides, the composite z-score in test [12] was 0.813. For the same compound, the z-score in test [2] is -0.922 (inactive); in test [3] it was 0.517 (inactive); in test [4] it was 0.346 (inactive); in [5], 0.838 (inactive); in test [11], -0.393 (inactive); in [13] it was 7.73 (inactive). Moreover, the z-score in [14] is 2.47 (inactive); in [15] it was 0.493 (inactive); in test [16] it was 1.12 (inactive); in test [17], -0.537; in [18], 1.61 (inactive); in [19], 0.854 (inactive). The z-score in [20] is 1.83.

For `NCCCCCNC(=O)[C@@H]1C[C@@H]2C(=O)N[C@@H](Cc3ccccc3)C(=O)N2[C@@H]1c1ccc(O)cc1`, the composite z-score in test [1] worked out at 0.0588; in test [6], 1.38; in [7], 0.174; in test [8], 0.202; in test [9], 0.394; in test [10] it was 1.2. The compound further came in with a composite z-score in test [12] of 0.176. For the same compound, the z-score is 0.0478 (inactive) in test [2]; -0.35 (inactive) in test [3]; 0.281 (inactive) in test [4]; -0.629 (inactive) in test [5]; -1.16 (inactive) in [11]; 1.24 (inactive) in test [13]. Further, the z-score in test [14] was 0.24 (inactive); in test [15], -0.648 (inactive); in [16], -0.116 (inactive); in test [17], -0.358; in [18], 0.713 (inactive); in [19], 0.539 (inactive). Further, in test [20], the z-score was -0.657.

Regarding `C=CC[C@]1(C(=O)NCc2ccccc2)N=C(c2ccc(OCCCO)cc2)O[C@H]1c1ccccc1N=[N+]=[N-]`, the composite z-score is 0.713 in test [1]; 2.21 in test [6]; -0.0468 in test [7]; 0.818 in [8]; 0.787 in test [9]; -0.231 in [10]. Moreover, the composite z-score in test [12] is 0.222. Moreover, the z-score was -3.2 (inactive) in test [2]; -0.00841 (inactive) in test [3]; 1.49 (inactive) in test [4]; -0.967 (inactive) in [5]; 0.0858 (inactive) in test [11]; 31.8 (active) in test [13]. In addition, the z-score was 27.1 (active) in test [14]; 3.46 (inactive) in [15]; 6.96 (inactive) in [16]; 0.0617 in [17]; -1.8 (inactive) in test [18]; 0.721 (inactive) in test [19]. Further, the z-score in [20] is -0.0713.

In the case of `C=C(CC1([C@@H](NP(=O)(c2ccccc2)c2ccccc2)[C@H]2C[C@@H]2CCCC)CC1)c1ccccc1`, the composite z-score in [1] was 0.542; in test [6] it was 1.39; in [7], 0.374; in [8] it was 0.443; in test [9], 0.738; in [10], -0.509. In test [12], the composite z-score came out at 0.568. In addition, the z-score is -3.74 (inactive) in test [2]; 0.955 (inactive) in [3]; 0.4 (inactive) in [4]; 0.151 (inactive) in test [5]; -1.67 (inactive) in [11]; 0.579 (inactive) in [13]. Besides, the z-score in test [14] was 0.495 (inactive); in test [15], 2.62 (inactive); in [16] it was 0.935 (inactive); in test [17], 0.534; in test [18], -0.538 (inactive); in test [19] it was -0.988 (inactive). The z-score in test [20] is -2.95.

For `COc1ccc(C(O)C2C=CC3C(=O)N(Cc4ccccc4)C(=O)C3N2n2cnnc2)cc1OCc1ccccc1` (stereo not given), the composite z-score in test [1] is 0.0401; in [6], 0.296; in test [7], -0.0962; in [8], -0.476; in test [9], 0.562; in test [10], -0.733. The compound also yielded a composite z-score in [12] of 0.142. Also, the z-score was -2.81 (inactive) in test [2]; -2.01 (inactive) in [3]; -0.424 (inactive) in test [4]; -0.0263 (inactive) in [5]; 0.209 (inactive) in test [11]; 1.3 (inactive) in test [13]. In addition, the z-score in [14] is 0.0118 (inactive); in test [15], 0.372 (inactive); in [16], -1.82 (inactive); in test [17] it was 1.42; in [18], -0.361 (inactive); in test [19], -0.079 (inactive). Moreover, in test [20], the z-score was 0.384.

For `COC(=O)[C@H](Cc1ccccc1)N1CC2=C[C@@H](C3CC3)n3c(=O)n(C)c(=O)n3[C@H]2[C@@H]1[C@@H](O)Cc1ccccc1`, the composite z-score is 0.0601 in [1]; 0.462 in test [6]; -0.0589 in test [7]; 0.413 in [8]; -0.0857 in [9]; 1.4 in test [10]. In test [12], the composite z-score stood at 0.355. Also, the z-score in test [2] was -1.18 (inactive); in test [3] it was 0.39 (inactive); in [4], 2.03 (inactive); in [5] it was -0.269 (inactive); in [11], -1.32 (inactive); in test [13], 11.5 (active). For the same compound, the z-score in test [14] was 2.35 (inactive); in test [15] it was 0.645 (inactive); in test [16], 1.58 (inactive); in test [17] it was 0.144; in test [18], -0.813 (inactive); in test [19], -0.218 (inactive). For the same compound, the z-score in [20] is -1.71.
